This passage reports fold change results from PubChem BioAssay AID1611 (NINDS Approved Drug Screening Program, 2009).

SMILES strings stand for the structures. Several values for one entry are separate records, joined by “and”; a condition that tells them apart may be missing. Equal values may be shown once.

The assay is described as follows: HSE-luciferase reporter activators – cell-based (AID 1611). Particulars: human cells, HSE-luciferase heat shock reporter; stronger effect = higher value. (In general: In a reporter assay the amount or activity of a reporter protein is the signal.)

For `CN1C(C(=O)Nc2ccccn2)=C(O)c2sccc2S1(=O)=O`, the fold change came to 0.84.

Take `CCCCNc1cc(C(=O)O)cc(S(N)(=O)=O)c1Oc1ccccc1`: the fold change stood at 1.03.

For the compound `CC12CC3CC(C)(C1)CC(N)(C3)C2`, the fold change was 0.96.

As for `CCN(CC)CCNC(=O)c1cc(Br)c(N)cc1OC`, the fold change is 1.36.

In the case of `CN(C)CCOC(c1ccccc1)c1ccccc1` (tested in a mixture with another compound), the fold change was 0.8.

On to `Cn1c(=O)c2[nH]cnc2n(C)c1=O`, for which the fold change was found to be 1.18.

Regarding `Cc1ccccc1OCC(O)CO` (stereo not given), the fold change was determined as 0.73.

For `CCCCCC(=O)O[C@]1(C(C)=O)CCC2C3CCC4=CC(=O)CC[C@]4(C)C3CC[C@@]21C` (stereo not given in full), the fold change came out at 1.47.

For `COC(=O)C1=C(C)NC(C)=C(C(=O)OC)C1c1ccccc1[N+](=O)[O-]`, the fold change came out at 1.12.

As to `Oc1c(I)cc(I)c2cccnc12`, the fold change came to 1.19.

On to `CCC1(C)CC(=O)NC1=O` (stereo not given), for which the fold change was 1.19.

As to `CCc1cc(C(N)=S)ccn1`, the fold change came out at 0.94.

With `CC1CCC(NC(=O)N(CCCl)N=O)CC1` (stereo not given), the fold change amounted to 0.95.

As for `O=c1[nH]cc(F)c(=O)[nH]1`, the fold change came out at 0.52.

For `CC(CN(C)C)CN1c2ccccc2CCc2ccccc21` (stereo not given), the fold change was found to be 1.16.

On to `O=C1OCCN1/N=C/c1ccc([N+](=O)[O-])o1`, for which the fold change stood at 1.79.

Regarding `Cc1ccc(C)c(OCCCC(C)(C)C(=O)O)c1`, the fold change was found to be 0.57.

Regarding `CSc1ccc2c(c1)N(CCC1CCCCN1C)c1ccccc1S2` (stereo not given), the fold change amounted to 0.58.

For `COc1c(C)c2c(c(O)c1C/C=C(\C)CCC(=O)O)C(=O)OC2`, the fold change worked out at 0.85.

Turning to `NC(N)=NC(N)=Nc1ccccc1`, the fold change is 0.95.

On to `COc1ccc2cc([C@H](C)C(=O)O)ccc2c1`, for which the fold change was determined as 0.71.

Take `CC(=O)O[C@]1(C(C)=O)CCC2C3C=C(Cl)C4=CC(=O)[C@@H]5C[C@@H]5[C@]4(C)C3CC[C@@]21C` (stereo not given in full): the fold change is 9.01.

As for `COc1c2occc2c(OC)c2c(=O)cc(C)oc12`, the fold change was 0.96.

Consider `C=C(C)[C@H]1CC=C(C(=O)O)CC1`, for which the fold change was 1.32.

On to `CCN(CC)CC(=O)Nc1c(C)cccc1C`, for which the fold change was 0.78.

For `COc1ccc2cc3[n+](cc2c1OC)CCc1cc2c(cc1-3)OCO2`, the fold change stood at 1.07.

In the case of `NNc1nncc2ccccc12`, the fold change is 1.1.

In the case of `CC(=O)Oc1cccc(O)c1`, the fold change turned out to be 0.84.

Turning to `CCN(CC)CCCC(C)Nc1c2ccc(Cl)cc2nc2ccc(OC)cc12` (stereo not given), the fold change was 0.97.

With `Cc1nnc(SCC2=C(C(=O)O)N3C(=O)[C@@H](NC(=O)Cn4cnnn4)[C@H]3SC2)s1`, the fold change came to 0.8.

On to `NCCCCCCNS(=O)(=O)c1cccc2c(Cl)cccc12`, for which the fold change is 1.18 and 0.78.

Regarding `Nc1cc(-c2ccncc2)c[nH]c1=O`, the fold change worked out at 1.16.

Turning to `Cc1ncc([N+](=O)[O-])n1CCO`, the fold change was 1.2.

In the case of `Cc1ccc(C(=O)C(C)CN2CCCCC2)cc1` (stereo not given), the fold change worked out at 0.93.

For the compound `NC(=O)c1cnccn1`, the fold change was determined as 1.78.

With `COc1ccccc1OCC(O)CO` (stereo not given), the fold change worked out at 1.

Turning to `CC(=O)Oc1ccc2c(c1)CCC1C2CC[C@@]2(C)C1CC[C@@H]2OC(C)=O` (stereo not given in full), the fold change was 1.07.

Consider `CC/C(=C(\c1ccccc1)c1ccc(OCCN(C)C)cc1)c1ccccc1`, for which the fold change came out at 0.77.

For `CC(COc1ccccc1)NC(C)[C@H](O)c1ccc(O)cc1` (stereo not given in full), the fold change was determined as 5.01.

For `CCCCCCc1ccc(O)cc1O`, the fold change was 1.27.
